Assay [1] in a line: CCTE_Shafer_MEA_dev_bursting_electrodes_number: CCTE's Neural Network Formation Assay for Number of Bursting Electrodes, Shafer Lab (AID 2284043; active means hit-call score of the fitted dose curve at least 0.9, where 1 is the maximum;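 on AC50: potency is for loss of bursting electrodes relative to DMSO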). The method in brief: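 Read-out is the per-well number of electrodes bursting at least once every 2 minutes, recorded on days 5, 7, 9 and 12 and collapsed by trapezoidal area under the curve. Cultures were primary rat cortical neurons on MEA plates, treated continuously from plating.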

Assay [2] in a line: CCTE_Shafer_MEA_dev_per_burst_interspike_interval: CCTE's Neural Network Formation Assay for Burst Interspike Interval, Shafer Lab (AID 2284044).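 Further: mean spike spacing inside bursts as AUC over recordings on days 5 7 9 12.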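 On AC50: potency for a decrease of within-burst interspike interval below DMSO level.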 The method in brief:
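Spontaneous activity of maturing rat cortical networks is recorded on DIV 5, 7, 9 and 12 under chronic compound exposure beginning at plating. Endpoint: burst interspike interval well-mean, collapsed into trapezoidal AUC and fitted in the negative direction relative to DMSO.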

Assay [3] in a line: CCTE_Shafer_MEA_dev_burst_duration_mean: CCTE's Neural Network Formation Assay for Mean Burst Duration, Shafer Lab (AID 2284045).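 On AC50: curve fitted for loss meaning shorter burst duration than DMSO.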 The procedure, abridged: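 Read-out: average first-to-last-spike interval within single-electrode bursts, averaged over bursting electrodes per well, then summarised as area under the curve across days 5, 7, 9 and 12. Developing rat cortical networks were exposed from day 0.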

The nature of assay [4]: CCTE_Shafer_MEA_dev_interburst_interval_mean: CCTE's Neural Network Formation Assay for Mean Interburst Interval, Shafer Lab (AID 2284046).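 Further: well-mean interburst interval of bursting electrodes as AUC over four recording days; curve fitted for decrease in interburst interval relative to DMSO.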 The method in brief: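 Recordings on days 5, 7, 9 and 12 give well-mean interburst interval across actively bursting electrodes, summarized as area under the curve. Cultures: rat cortical neurons, continuous exposure from day 0, compound renewed at feeds; decrease analyzed versus DMSO.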

A short description of assay [5]: CCTE_Shafer_MEA_dev_inter_network_spike_interval_mean: CCTE's Neural Network Formation Assay for Mean Inter-network Spike Interval, Shafer Lab (AID 2284047).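 On AC50: potency for a decrease in mean inter-network spike interval below DMSO.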 The method in brief: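 Primary rat cortical neurons on 16-electrode MEA wells, exposed from plating day 0 through DIV 12, compound renewed at DIV 5 and 9 media changes. Mean interval between network-spike peaks recorded DIV 5, 7, 9, 12; collapsed as trapezoidal AUC, fitted downward versus DMSO.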

Assay [6] can be described thus: CCTE_Shafer_MEA_dev_network_spike_number: CCTE's Neural Network Formation Assay for Number of Network Spikes, Shafer Lab (AID 2284048).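 Further: synchronized bursts across electrodes counted on days 5 7 9 12 and integrated as AUC.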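 On AC50: fit as a loss of signal meaning fewer network spikes than DMSO.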 The procedure:
CCTE_Shafer_MEA_dev assay is conducted using Axion Biosystems 48 well microelectrode array (MEA) plates and Maestro recording system. Each well of the MEA plate contains a grid of 16 microelectrodes embedded in the culture surface. Electrically active cells, such as neurons, can be cultured over the electrodes, and electrical activity in these cells can be recorded extracellularly. The spontaneous firing of neurons is captured from each electrode on a microsecond timescale providing both temporally and spatially precise data. […] The CCTE_Shafer_MEA_dev assay uses primary cultures of rat cortical neurons. Recordings are made on days post-plating 5, 7, 9 and 12. As these cultures mature over time, neural networks develop functional activity and form cohesive networks in which electrical activity can be highly coordinated. CCTE_Shafer_MEA_dev_network_spike_number is 1 of 19 assay components of the CCTE_Shafer_MEA_dev assay. It measures the number of network spikes (temporally-clustered groups of action potential firing across multiple electrodes) during a recording in a microelectrode array (MEA) using Axion Biosystems Maestro 768 channel amplifier with the AxIS adaptive spike detector. To collapse across multiple recordings made on days post-plating 5, 7, 9 and 12, the trapezoidal area-under-the-curve of the component is calculated.Data from the assay component CCTE_Shafer_MEA_dev_network_spike_number was analyzed into 1 assay endpoint. This assay endpoint, CCTE_Shafer_MEA_dev_network_spike_number, was analyzed in the negative analysis fitting direction relative to DMSO as the negative control and baseline of activity. Using a type of functional reporter, gain or loss-of-signal activity can be used to understand electrical activity.
On the day prior to culture, each well was coated thoroughly with 150 uL of 0.05% polyethyleneimine (PEI, Sigma Cat P3143) in 50 mM HEPES (Sigma Cat H7523) at a pH of 8. The plate was incubated at 37C for one hour. PEI was rinsed out with 500 uL of sterile water three times. Plates were stored at 4C until the day of culture. This culture was plated at a seeding density of 1.5 x 10^5 cells/well on a 48-well MEA plate, prepared as described above. Cells were administered via a 25 uL media/laminin ([…]; Sigma Cat L2020-1MG) drop directly onto the microelectrode array, as adding the cells with the laminin results in better attachment than pre-coating with laminin. After 2 hours, an additional 475 uL of cortical media was added and the cells returned to the incubator. Exposure starts at day 0 of plating and is continued over twelve days of network development until the experiment is terminated. Cells are fed with fresh medium on DIV 5 and 9, following the recordings on those days. The entire volume of media in the well is exchanged and any vehicle or compound treatment is renewed. Complete details are found in OP-NHEERL/ISTD/SBB/TJS/2015-03-r0 (available on request, email shafer.tim@epa.gov). Measurement of the electrical activity is non-invasive, and recordings can be made from the same plate over multiple different days of the culture. In cortical neurons, this allows for the measurement of extracellular action potentials over the period during which networks form in the MEA plate.

The nature of assay [7]: CCTE_Shafer_MEA_dev_network_spike_peak: CCTE's Neural Network Formation Assay for Mean Number of Electrodes in Network Spike, Shafer Lab (AID 2284049).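 On AC50: fitted for loss of signal meaning fewer electrodes in network spikes than DMSO.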 The method in brief:
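Rat cortical primary culture, 1.5 x 10^5 cells/well, 48-well MEA (16 electrodes/well). Dosing day 0 through DIV 12, full media/compound exchange DIV 5, 9. AxIS adaptive spike detection; AUC over days 5/7/9/12; loss-of-signal vs DMSO.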

Assay [8] in a line: CCTE_Shafer_MEA_dev_spike_duration_mean: CCTE's Neural Network Formation Assay for Mean Spike Duration, Shafer Lab (AID 2284051).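 Further: mean network spike duration pooled as area under curve over DIV 5 to 12 recordings.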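 On AC50: potency for a decrease in mean network spike duration versus DMSO.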 The procedure, abridged: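 Primary rat cortical neurons on 16-electrode MEA wells (PEI-coated, laminin in plating drop), exposed from plating through DIV 12 with compound renewed at DIV 5 and 9. Mean network-spike duration recorded DIV 5, 7, 9, 12; trapezoidal AUC across days, DMSO baseline.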

A short description of assay [9]: CCTE_Shafer_MEA_dev_network_spike_duration_std: CCTE's Neural Network Formation Assay for Standard Deviation of Network Spike Duration, Shafer Lab (AID 2284052).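 Further: hits are decreases in network spike duration SD versus DMSO vehicle.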 The method in brief:
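Primary rat cortical neurons on PEI-coated 16-electrode MEA wells, exposed from plating day 0 through day 12 with compound renewed at DIV 5 and 9. Network spike duration SD recorded on days 5, 7, 9, 12, collapsed as trapezoidal AUC; loss-of-signal fit versus DMSO.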

The test system of the next assay is DIO2 (gene 1734). In words: CCTE_GLTED_hDIO2: CCTE's human Deiodinase 2 (DIO2) Inhibition Assay, Great Lakes Toxicology and Ecology Division (GLTED) Lab (AID 2284050; active means hit-call score of the fitted dose curve at least 0.9, where 1 is the maximum). As to the method:
CCTE_GLTED_hDIO2 is a cell-free, single-readout assay designed to test the inhibitory activity of chemicals toward human iodothyronine Deiodinase type 2 (DIO2) enzyme. Enzyme is incubated in presence of test chemical for 3 hours during which uninhibited enzyme liberates free iodide from substrate. Free iodide is measured in a second step using the Sandell-Kolthoff method.CCTE_GLTED_hDIO2 is the assay component measured from the CCTE_GLTED_hDIO2 assay. It is designed to make measurements of enzyme activity, a form of enzyme reporter, as detected with absorbance signals by spectrophotometry.Data from the assay component CCTE_GLTED_hDIO2 was analyzed into 1 assay endpoint. This assay endpoint, CCTE_GLTED_hDIO2, was analyzed in the positive analysis fitting direction relative to DMSO as the negative control and baseline of activity. Using a type of enzyme reporter, loss-of-signal activity can be used to understand changes in the enzymatic activity as they relate to the gene DIO2. Furthermore, this assay endpoint can be referred to as a primary readout, because the performed assay has only produced 1 assay endpoint. To generalize the intended target to other relatable targets, this assay endpoint is annotated to the 'deiodinase' intended target family, where the subfamily is 'deiodinase Type 2'.
Human deiodinase type 2 (hDIO2) assay, developed at Great Lakes Toxicology and Ecology Division (GLTED) within the EPA's Center for Computational Toxicology and Exposure (CCTE), is designed to test the chemicals' ability to inhibit DIO2. Assay is based on iodide release measured by the Sandell-Kolthoff method and is run in 96-well plate format with assay plates run in triplicate (n=3). The method used for the deiodinase assay was largely based on Renko et al. (2012, 2015). These works describe the utilization of the SK reaction to measure deiodinase-liberated iodide in a 96-well-plate format. The SK reaction is based on the reduction of the yellow-colored cerium IV to the non-colored cerium III by arsenic, with the rate of this reaction increased in the presence of iodide in a concentration-dependent manner (Sandell and Kolthoff, 1937). Iodinated test chemicals can interfere as competitive inhibitors, or if the stock chemical has contaminating free-iodide present. Other chemicals, e.g.: nitrite, iron, and thiocyanate can interfere with the Sandell-Kolthoff reaction (see Sandell and Kolthoff, 1937).

15 compounds from PubChem BioAssay (EPA / NIEHS) can be followed below.

Inconclusive results are not listed. Some compounds were tested as several samples or in several runs, with calls that do not always agree. Calls of active or inactive are those of the source. How the source made its calls, unless noted: active means hit-call score of the fitted dose curve at least 0.9, where 1 is the maximum; inactive means score below 0.9.

For `CCCc1cc(=O)[nH]c(=S)[nH]1`, the concentration at half-maximal activity (AC50) (usually the concentration at which the activity in the assay is half-maximal) is 23.2 µM (active) in assay [1], 11.7 µM (active) in assay [2], 23 µM (active) in assay [7] and 20.7 µM (active) in [8]. In addition, the call in assay [2], in assay [3], in assay [4], in assay [5], in [6] and in [7] was inactive. Moreover, the compound was classed as inactive in assay [8] and in assay [9].

For `FC(F)(F)C(F)(F)C(F)(F)C(F)(F)C(F)(F)C(F)(F)CCI`, the compound was called inactive in assay [1], in [2], in assay [3], in assay [4], in assay [5] and in assay [6]. The call in assay [7], in [8] and in [9] was inactive.

As to `OC[C@@H](O)[C@@H](O)[C@H](O)[C@H](O)CO`, the call in [1], in [2], in assay [3], in assay [4], in assay [5] and in assay [6] was inactive. Also, the outcome in assay [7], in assay [8] and in assay [9] was inactive.

Regarding `C[Si]1(C)O[Si](C)(C)O[Si](C)(C)O[Si](C)(C)O1`, the result in assay [1], in assay [2], in [3], in [4], in assay [5] and in [6] was inactive. Besides, the outcome in [7], in assay [8] and in assay [9] was inactive.

Regarding `CC=Cc1ccc(O)c(OC)c1`, in the assay on DIO2 (gene 1734), the AC50 was 68 µM (active).

For `COc1cc(-c2nc(NC(=O)c3cc4cc(C)cc(C)c4n3CC(=O)O)sc2CCC2CCCCC2)c(OC)cc1Cl`, the outcome with DIO2 (gene 1734) was inactive.

Regarding `Cc1cc(=O)[nH]c(=S)[nH]1`, the AC50 in assay [1] is 10 µM (active). Also, the compound was called inactive in assay [2], in assay [3], in assay [4], in assay [5], in assay [6] and in assay [7]. The call in assay [8] and in assay [9] was inactive.

In the case of `CCCCCCCCCCCCCO`, the compound was classed as inactive in the assay with DIO2 (gene 1734).

With `CN[C@H]1CC[C@@H](c2ccc(Cl)c(Cl)c2)c2ccc(S(N)(=O)=O)cc21`, the concentration at half-maximal activity (AC50) in the assay on DIO2 (gene 1734) is 49.3 µM (active).

Take `CCCCC(CC)COC(=O)CC(C(=O)OCC(CC)CCCC)S(=O)(=O)O` (configuration not stated): the AC50 in the assay with DIO2 (gene 1734) is 85.1 µM (active).

For the compound `O=c1[nH]cc(F)c(=O)[nH]1`, the AC50 is 1.39 µM (active) in assay [1]; 2.82 µM (active) in assay [4]; 974 nM (active) in assay [6]; 1.2 µM (active) in assay [7]; 1.52 µM (active) in [8]; 2.01 µM (active) in assay [9]. The call in [2], in [3] and in assay [5] was inactive.

`CC1=C(/C=C/C(C)=C/C=C/C(C)=C/CO)C(C)(C)CCC1`: the AC50 in the assay on DIO2 (gene 1734) is 47 µM (active).

In the case of `C=CCc1ccc(O)c(OC)c1`, the outcome in assay [1], in [2], in assay [3], in assay [4], in assay [5] and in assay [6] was inactive. The call in [7], in assay [8] and in assay [9] was inactive.

In the case of `CC(C)c1ccc(C(=O)N=C(N)N)cc1S(C)(=O)=O`, the compound was classed as inactive in [1], in assay [2], in assay [3], in assay [4], in assay [5] and in assay [6]. In addition, the result in assay [7], in assay [8] and in [9] was inactive.

On to `CC(=O)Oc1ccccc1C(=O)O`, for which the outcome in assay [2], in assay [3], in assay [4], in assay [5], in [6] and in [7] was inactive. In addition, the compound was classed as inactive in assay [8] and in assay [9]. Besides, the half-maximal activity concentration (AC50) in assay [3] was 26.2 µM (active); in assay [5] it was 24.2 nM (active); in assay [9] it was 0.0101 µM (active).
